{"source": "paper PMC6212790", "about": "“How bacterial xenogeneic silencer rok distinguishes foreign from self DNA in its resident genome”", "note": "In all, about 33,000 sequences were measured (“e-score”: median about -0.038, highest 2% from about 0.33 on). The sample as a whole holds a higher share of the highest values than the screen did.", "data": [{"biological_target": "T1, GST-Rok-C97-191 (Bacillus subtilis subsp. subtilis str. …, UniProt O34857 97-191)", "T1 sequence": "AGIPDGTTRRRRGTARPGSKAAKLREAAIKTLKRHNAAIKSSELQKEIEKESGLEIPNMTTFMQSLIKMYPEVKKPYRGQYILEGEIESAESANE", "experiment": "protein binding microarray; Rok is a gene silencer of Bacillus subtilis; high values mean tight binding", "details": "protein: recombinant; tags: GST (pTH5325, pDEST15-Magic modified); dsDNA, one strand shown", "in_short": "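Each has a 25-mer constant primer and a 35-mer variable part from a de Bruijn sequence of order 10, covering every non-palindromic 8-mer at least 32 times (palindromic 16). Preference for each 8-mer is given as a rank-based, unitless enrichment score (E-score). Its range runs from 0.5 (most favored) to −0.5 (most disfavored).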", "units": {"binding signal": "E-score"}, "values": [{"sequence": "ACTAAATG", "binding signal": 0.226}, {"sequence": "CATCATTC", "binding signal": 0.0109}, {"sequence": "GTATTCGA", "binding signal": 0.15}, {"sequence": "ACAAAACG", "binding signal": -0.11}, {"sequence": "CCAATATA", "binding signal": 0.323}, {"sequence": "GTATCGTA", "binding signal": 0.268}, {"sequence": "CGATAAGA", "binding signal": 0.0724}, {"sequence": "GTACTTTA", "binding signal": 0.344}, {"sequence": "AATATACA", "binding signal": 0.394}, {"sequence": "ACTGACAT", "binding signal": -0.113}, {"sequence": "GAATTTAC", "binding signal": 0.282}, {"sequence": "CTTATGTA", "binding signal": 0.0579}, {"sequence": "CCTTACCA", "binding signal": -0.0792}, {"sequence": "ACATATTA", "binding signal": 0.304}, {"sequence": "ATTCATCA", "binding signal": 0.0772}, {"sequence": "AGCTACCG", "binding signal": 0.228}, {"sequence": "GCAGGGGA", "binding signal": -0.184}, {"sequence": "TACCGATA", "binding signal": 0.339}, {"sequence": "GAATACTA", "binding signal": 0.209}, {"sequence": "CTCTCGCA", "binding signal": -0.118}, {"sequence": "AGCATAAG", "binding signal": -0.133}, {"sequence": "CGACTTGA", "binding signal": 0.0696}, {"sequence": "AGACCACG", "binding signal": -0.138}, {"sequence": "AACCGCGA", "binding signal": -0.00712}, {"sequence": "GCATAGAC", "binding signal": -0.0624}, {"sequence": "AAACTAGG", "binding signal": 0.285}, {"sequence": "AATTACAA", "binding signal": 0.251}, {"sequence": "GACCTAGC", "binding signal": -0.0362}, {"sequence": "GAATTTAA", "binding signal": 0.124}, {"sequence": "ACTTATAT", "binding signal": 0.29}, {"sequence": "CACGATGA", "binding signal": -0.103}, {"sequence": "TGCTAGAA", "binding signal": 0.364}, {"sequence": "CTAATATA", "binding signal": 0.36}, {"sequence": "AAGACCAA", "binding signal": -0.0146}, {"sequence": "AGCCATAA", "binding signal": 0.127}, {"sequence": "CATGGTGC", "binding signal": -0.16}, {"sequence": "AGTAACTA", "binding signal": 0.436}, {"sequence": "AATGTAGC", "binding signal": 0.144}, {"sequence": "CAAAAGGG", "binding signal": -0.177}, {"sequence": "CGTCCACG", "binding signal": -0.161}, {"sequence": "CCTTATAA", "binding signal": 0.0808}, {"sequence": "ACAAAGTA", "binding signal": 0.275}, {"sequence": "AATAGCTA", "binding signal": 0.329}, {"sequence": "AGAGAAAG", "binding signal": 0.159}, {"sequence": "CTATTATA", "binding signal": 0.329}, {"sequence": "ACCTCTCG", "binding signal": 0.00338}, {"sequence": "TAGATAGA", "binding signal": 0.345}, {"sequence": "AAAGTCTC", "binding signal": 0.0451}, {"sequence": "GACTACTC", "binding signal": 0.127}, {"sequence": "CTATTGGC", "binding signal": -0.0724}, {"sequence": "ATTATATG", "binding signal": 0.223}, {"sequence": "CAAAACTA", "binding signal": 0.401}, {"sequence": "AACCTAGA", "binding signal": 0.13}, {"sequence": "CTGTCCCA", "binding signal": -0.0317}, {"sequence": "CCCGAAAC", "binding signal": -0.179}, {"sequence": "AATCTGGA", "binding signal": -0.12}, {"sequence": "ACTACTCA", "binding signal": 0.265}, {"sequence": "GGTAGTTA", "binding signal": 0.4}, {"sequence": "ACAGTAGT", "binding signal": 0.258}, {"sequence": "AGCGCTCA", "binding signal": 0.00935}, {"sequence": "AGTATCTG", "binding signal": 0.198}, {"sequence": "CACTACCC", "binding signal": -0.0292}, {"sequence": "AAGTTAAG", "binding signal": -0.104}, {"sequence": "CAAATTAG", "binding signal": 0.044}, {"sequence": "ACTACATG", "binding signal": 0.307}, {"sequence": "GATCCGAC", "binding signal": -0.0267}, {"sequence": "ACTAAGGA", "binding signal": 0.268}, {"sequence": "AACCAATT", "binding signal": 0.204}, {"sequence": "AACTAAAC", "binding signal": 0.00571}, {"sequence": "CTATCTAA", "binding signal": 0.282}, {"sequence": "AGATAGTG", "binding signal": 0.174}, {"sequence": "CAATACCG", "binding signal": 0.121}, {"sequence": "TTGTAAAA", "binding signal": 0.265}, {"sequence": "ATAGTAAC", "binding signal": 0.28}, {"sequence": "ATGGTACA", "binding signal": 0.199}, {"sequence": "AATATATA", "binding signal": 0.462}, {"sequence": "AAATAGTA", "binding signal": 0.427}, {"sequence": "AATGATGC", "binding signal": 0.103}, {"sequence": "GAGATAGA", "binding signal": 0.15}, {"sequence": "AAATAGTC", "binding signal": 0.049}, {"sequence": "ATAATATC", "binding signal": 0.209}, {"sequence": "AAAATAGA", "binding signal": 0.271}, {"sequence": "ACTACATC", "binding signal": 0.334}, {"sequence": "ATGAATTC", "binding signal": 0.0443}, {"sequence": "TGGTAGAA", "binding signal": 0.468}, {"sequence": "GGAAAACA", "binding signal": -0.00212}, {"sequence": "CTATGGTA", "binding signal": 0.211}, {"sequence": "AGATTCTA", "binding signal": 0.356}, {"sequence": "GTTAATGA", "binding signal": 0.082}, {"sequence": "CGACATGC", "binding signal": -0.104}, {"sequence": "GGAAAATA", "binding signal": 0.331}, {"sequence": "AGAAATAC", "binding signal": 0.311}, {"sequence": "CGTCCCAA", "binding signal": -0.181}, {"sequence": "CTGACAAG", "binding signal": -0.143}, {"sequence": "CTATGTTA", "binding signal": 0.256}, {"sequence": "CCGCCTAG", "binding signal": -0.149}, {"sequence": "ACTACAAG", "binding signal": 0.137}, {"sequence": "ACGTACGG", "binding signal": 0.0152}, {"sequence": "CTTATTTC", "binding signal": 0.221}, {"sequence": "AAATTCTA", "binding signal": 0.379}, {"sequence": "ATATATGA", "binding signal": 0.329}, {"sequence": "AAACTATA", "binding signal": 0.398}, {"sequence": "AAATTGAT", "binding signal": 0.0406}, {"sequence": "CAGGAGCA", "binding signal": -0.151}, {"sequence": "AGCCAATG", "binding signal": -0.162}, {"sequence": "ATATCTAA", "binding signal": 0.351}, {"sequence": "ACGTATAC", "binding signal": 0.137}, {"sequence": "TAGTAGGA", "binding signal": 0.252}, {"sequence": "ACATGCGG", "binding signal": 0.0405}, {"sequence": "AACTATAA", "binding signal": 0.309}, {"sequence": "CAGTAGAG", "binding signal": 0.0442}, {"sequence": "CAGTCTAA", "binding signal": -0.037}, {"sequence": "ACCACCAT", "binding signal": -0.0276}, {"sequence": "CGAACTAC", "binding signal": 0.373}, {"sequence": "ATGTCGCC", "binding signal": -0.0714}, {"sequence": "AGTAGTCA", "binding signal": 0.259}, {"sequence": "ACGACTTC", "binding signal": 0.0725}, {"sequence": "GGAAACAA", "binding signal": 0.0324}, {"sequence": "GATATATC", "binding signal": 0.403}, {"sequence": "TATTAATA", "binding signal": 0.352}, {"sequence": "CAGCATGA", "binding signal": -0.0331}, {"sequence": "AAGGTAGC", "binding signal": 0.158}, {"sequence": "GGAATCAC", "binding signal": -0.0168}, {"sequence": "ACATGTAC", "binding signal": 0.331}, {"sequence": "CATCTACA", "binding signal": 0.0976}, {"sequence": "AAATACCG", "binding signal": 0.37}, {"sequence": "CGTAGTAC", "binding signal": 0.186}, {"sequence": "CCACTCTC", "binding signal": -0.129}, {"sequence": "AAATACGG", "binding signal": 0.213}, {"sequence": "CATAGAAA", "binding signal": 0.105}, {"sequence": "TCGTAGAA", "binding signal": 0.236}, {"sequence": "CTAAATTA", "binding signal": 0.141}, {"sequence": "GATTCTGC", "binding signal": 0.0425}, {"sequence": "CGATAGAG", "binding signal": -0.176}, {"sequence": "CTGATATA", "binding signal": 0.258}, {"sequence": "CATAGTTC", "binding signal": 0.168}, {"sequence": "AATATAGT", "binding signal": 0.337}, {"sequence": "CCACTTAG", "binding signal": -0.0775}, {"sequence": "TGGAGCCA", "binding signal": -0.182}, {"sequence": "AGTAGAAC", "binding signal": 0.234}, {"sequence": "TAAGTGCA", "binding signal": 0.0583}, {"sequence": "AAGTACTT", "binding signal": 0.325}, {"sequence": "CAGACGCA", "binding signal": -0.191}, {"sequence": "CTTTTATA", "binding signal": 0.236}, {"sequence": "TAATTTAA", "binding signal": 0.396}, {"sequence": "AGTAGTTC", "binding signal": 0.398}, {"sequence": "AGACTACA", "binding signal": 0.0455}, {"sequence": "GAAGCCGA", "binding signal": -0.0818}, {"sequence": "AAGCTGTC", "binding signal": 0.0421}, {"sequence": "AGCTACTA", "binding signal": 0.378}, {"sequence": "CCCATATC", "binding signal": -0.0677}, {"sequence": "TCATGAAA", "binding signal": 0.0251}, {"sequence": "ACGGCAAT", "binding signal": 0.0959}, {"sequence": "ACCTACCG", "binding signal": 0.148}, {"sequence": "CGATAGAC", "binding signal": 0.063}, {"sequence": "CATTAATA", "binding signal": 0.186}, {"sequence": "GATTGTAC", "binding signal": 0.365}, {"sequence": "CGAAGCTA", "binding signal": 0.0414}, {"sequence": "GGGTAGCA", "binding signal": -0.148}, {"sequence": "CACAGTAG", "binding signal": 0.0897}, {"sequence": "CTAGAAAC", "binding signal": 0.34}, {"sequence": "CTAGATTC", "binding signal": 0.166}, {"sequence": "TAAATAAA", "binding signal": 0.162}, {"sequence": "ATCTATCA", "binding signal": 0.451}, {"sequence": "CAGTATAA", "binding signal": 0.213}, {"sequence": "AGCTATCA", "binding signal": 0.335}, {"sequence": "AAATTTGG", "binding signal": 0.0224}, {"sequence": "GTCGTAAC", "binding signal": 0.0491}, {"sequence": "AACAGTAG", "binding signal": 0.362}, {"sequence": "AGAGACTG", "binding signal": 0.0621}, {"sequence": "ACCTATGC", "binding signal": -0.0256}, {"sequence": "GGCTATCA", "binding signal": -0.0497}, {"sequence": "ATTATGTA", "binding signal": 0.354}, {"sequence": "ATTGATAA", "binding signal": 0.243}, {"sequence": "AAGTACAA", "binding signal": 0.349}]}]}
